Reference: PubChem BioAssay (NCI)
This is part of a sample that, as a whole, favours compounds with a hit. Of some 79,000 tested, about 15% had one in any assay. The source made the active and inactive calls. Rule as the data show it: active = growth inhibition above about 70%; inactive = the rest.

Assays:
[1] = NCI Yeast Anticancer Drug Screen. Data for the rad52 strain (AID 147);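 also: 0% = growth of vehicle-treated control cultures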; settings: S. cerevisiae rad52 mutant growth inhibition, stronger effect = higher value
In short: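 Screen used a yeast mutant impaired in DNA repair. After compound exposure, growth was measured. Values reflect inhibition compared with vehicle-treated cells.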

[2] = NCI Yeast Anticancer Drug Screen. Data for the wt1 strain (AID 149);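 also: 0% = growth of vehicle-treated wt1 cultures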; settings: S. cerevisiae wt1 strain (SPY 50644) growth inhibition, stronger effect = higher value
In short: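 Growth inhibition read against vehicle controls after compound exposure of the wt1 yeast strain.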

[3] = NCI Yeast Anticancer Drug Screen. Data for the rad50EPP+ strain (AID 151);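 also: 0% = growth of vehicle-treated control cultures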; settings: S. cerevisiae rad50 mutant strain, stronger effect = higher value
In short: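 Exposing the rad50EPP+ strain to each compound, growth was compared with vehicle-only cultures to give inhibition.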

[4] = NCI Yeast Anticancer Drug Screen. Data for the rad50 strain (AID 155);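 also: 0% = growth of vehicle-only cultures of the same strain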; settings: S. cerevisiae rad50 strain growth inhibition, stronger effect = higher value
In short: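 Readout: growth inhibition relative to vehicle-treated cultures. Compound exposure was carried out in a genetically defined yeast strain deficient in DNA damage repair.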

[5] = NCI Yeast Anticancer Drug Screen. Data for the mec2-1 strain (AID 157); settings: S. cerevisiae mec2-1 strain, stronger effect = higher value
In short: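 Readout is yeast growth inhibition, normalised to vehicle-treated controls, in the mec2-1 strain exposed to compound.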

[6] = NCI Yeast Anticancer Drug Screen. Data for the rad14 strain (AID 159);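 also: 0% = growth of vehicle-treated control cultures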; settings: S. cerevisiae rad14 strain growth inhibition, stronger effect = higher value
In short: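 Growth inhibition vs vehicle controls; genetically altered yeast strain (DNA damage repair defect) treated with test compounds.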

[7] = NCI Yeast Anticancer Drug Screen. Data for the sgs1 mgt1 strain (AID 161);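 also: 0% = growth of cultures given vehicle only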; settings: S. cerevisiae sgs1 mgt1 strain, stronger effect = higher value
In short: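 This yeast growth screen uses a strain with defined DNA-repair lesions; compound-treated growth is compared with vehicle-treated growth.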

[8] = NCI Yeast Anticancer Drug Screen. Data for the CLN2oe strain (AID 163);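 also: 0% = growth of vehicle-only control cultures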; settings: S. cerevisiae CLN2oe strain, stronger effect = higher value
In short: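 Values reflect how much compound exposure reduced yeast growth, referenced to vehicle-exposed cells. Assay organism is a strain with a defined genetic change affecting cell-cycle control.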

[9] = NCI Yeast Anticancer Drug Screen. Data for the cln2 rad14 strain (AID 165);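 also: 0% = growth equal to vehicle treated cultures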; settings: S. cerevisiae cln2 rad14 strain, stronger effect = higher value
In short: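 Relative to vehicle controls, growth inhibition of compound-treated cln2 rad14 yeast was recorded.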

[10] = NCI Yeast Anticancer Drug Screen. Data for the bub3 strain (AID 167); settings: S. cerevisiae bub3 mutant strain, stronger effect = higher value
In short: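 Readout: yeast growth inhibition, expressed relative to vehicle-only wells. The test organism is a mutant strain from a panel with lesions in DNA repair or checkpoint genes.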

[11] = NCI Yeast Anticancer Drug Screen. Data for the wt2 strain (AID 169);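 also: 0% = growth of vehicle-treated yeast cultures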; settings: S. cerevisiae wt2 strain growth inhibition, stronger effect = higher value
In short: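 Values express reduction in yeast growth under compound treatment, referenced to vehicle-treated cells.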

[12] = NCI Yeast Anticancer Drug Screen. Data for the mlh1 strain (AID 171);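 also: 0% = growth of vehicle-treated control cultures of the same strain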; settings: S. cerevisiae mlh1 strain growth inhibition, stronger effect = higher value
In short: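 Steps: expose the defined-mutant yeast strain to compound; expose a parallel culture to vehicle; measure growth; express compound effect as inhibition relative to the vehicle culture.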

[13] = NCI Yeast Anticancer Drug Screen. Data for the sgs1 strain (AID 173);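 also: 0% = growth of vehicle-only control cultures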; settings: S. cerevisiae sgs1 mutant, stronger effect = higher value
In short: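 Treat defined-mutant yeast with compound; measure growth; calculate inhibition relative to vehicle-treated cells.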

[14] = NCI Yeast Anticancer Drug Screen. Data for the mlh1 rad18 strain (AID 175); settings: S. cerevisiae mlh1 rad18 strain growth inhibition, stronger effect = higher value
In short: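 Test agents were incubated with a yeast strain of defined genotype (DNA damage repair defect). Inhibition of growth was derived by comparison with vehicle-exposed cultures.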

[15] = NCI Yeast Anticancer Drug Screen. Data for the rad18 strain (AID 177); settings: S. cerevisiae rad18 mutant growth inhibition, stronger effect = higher value
In short: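 A genetically defined yeast mutant impaired in DNA damage repair was treated with test compounds, then its growth was measured against cultures receiving vehicle alone.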

[16] = at 5.0 µM (retest, dose inferred, filed as 0.5)
[17] = at 50.0 µM (retest, dose inferred, filed as 5.0)

Measured: growth inhibition

Clc1nc(C(Cl)Cl)nc2sc3c(c12)CCCC3
inactive: [1]; at 1.2 µM 10% | [1]; at 3.7 µM 11% | [1]; at 11.0 µM 14% | [1]; at 33.0 µM 26% | [1]; at 100.0 µM 54% | [2]; at 1.2 µM 2% | [2]; at 3.7 µM 4% | [2]; at 11.0 µM 5% | [2]; at 33.0 µM 21% | [2]; at 100.0 µM 56% | [3]; at 1.2 µM 1% | [3]; at 3.7 µM 0% | [3]; at 11.0 µM 1% | [3]; at 33.0 µM 0% | [3]; at 100.0 µM -2% | [4]; at 1.2 µM 6% | [4]; at 3.7 µM -1% | [4]; [16] 28% | [4]; at 11.0 µM 1% | [4]; at 33.0 µM 31% | [4]; at 100.0 µM 53% | [5]; at 1.2 µM 11% | [5]; at 3.7 µM 9% | [5]; [16] 5% | [5]; at 11.0 µM 15% | [5]; at 33.0 µM 39% | [5]; at 100.0 µM 66% | [6]; at 1.2 µM 6% | [6]; at 3.7 µM 2% | [6]; at 11.0 µM 9% | [6]; at 33.0 µM 33% | [6]; at 100.0 µM 69% | [7]; [16] 5% | [7]; [17] 26% | [8]; at 1.2 µM 7% | [8]; at 3.7 µM 9% | [8]; at 11.0 µM 12% | [8]; at 33.0 µM 46% | [8]; at 100.0 µM 63% | [9]; [16] 32% | [10]; at 1.2 µM 5% | [10]; at 3.7 µM 3% | [10]; [16] 0% | [10]; at 11.0 µM 8% | [10]; at 33.0 µM 27% | [10]; at 100.0 µM 43% | [11]; at 1.2 µM 3% | [11]; at 3.7 µM 3% | [11]; at 11.0 µM 6% | [11]; at 33.0 µM 36% | [12]; at 1.2 µM 4% | [12]; at 3.7 µM 4% | [12]; at 11.0 µM 7% | [12]; at 33.0 µM 29% | [12]; at 100.0 µM 51% | [13]; at 1.2 µM 7% | [13]; at 3.7 µM 7% | [13]; at 11.0 µM 10% | [13]; at 33.0 µM 51% | [14]; [16] -1% | [15]; at 1.2 µM 12% | [15]; at 3.7 µM 13% | [15]; at 11.0 µM 21% | [15]; at 33.0 µM 35% | [15]; at 100.0 µM 58%
active: [4]; [17] 88% | [4]; at 50.0 µM 98.2% | [5]; [17] 80% | [5]; at 50.0 µM 89.3% | [7]; at 50.0 µM 97.7% | [9]; [17] 81% | [9]; at 50.0 µM 78.2% | [10]; [17] 96% | [10]; at 50.0 µM 92.1% | [11]; at 100.0 µM 73% | [13]; at 100.0 µM 78% | [14]; [17] 74% | [14]; at 50.0 µM 96.3%

O=Cc1coc2ccccc2c1=O
inactive: [1]; at 1.2 µM -9% | [1]; at 3.7 µM 3% | [1]; at 11.0 µM 11% | [1]; at 33.0 µM 22% | [1]; at 100.0 µM 48% | [2]; at 1.2 µM 10% | [2]; at 3.7 µM 19% | [2]; at 11.0 µM 18% | [2]; at 33.0 µM 22% | [2]; at 100.0 µM 42% | [3]; at 1.2 µM 2% | [3]; at 3.7 µM 11% | [3]; at 11.0 µM 28% | [3]; at 33.0 µM 66% | [4]; at 1.2 µM -23% | [4]; at 3.7 µM 10% | [4]; [16] 12% | [4]; at 11.0 µM 17% | [4]; at 33.0 µM 24% | [4]; [17] 26% | [4]; at 50.0 µM 20.4% | [4]; at 100.0 µM 57% | [5]; at 1.2 µM -7% | [5]; at 3.7 µM 12% | [5]; [16] -15% | [5]; at 11.0 µM 18% | [5]; at 33.0 µM 18% | [5]; at 50.0 µM 35.2% | [5]; at 100.0 µM 65% | [6]; at 1.2 µM -16% | [6]; at 3.7 µM -7% | [6]; at 11.0 µM 8% | [6]; at 33.0 µM 16% | [7]; [16] 9% | [8]; at 1.2 µM -1% | [8]; at 3.7 µM 25% | [8]; at 11.0 µM 27% | [8]; at 33.0 µM 2% | [8]; at 100.0 µM 40% | [9]; [16] 6% | [9]; [17] 19% | [10]; at 1.2 µM 5% | [10]; at 3.7 µM 13% | [10]; [16] 2% | [10]; at 11.0 µM 8% | [10]; at 33.0 µM 15% | [10]; at 100.0 µM 51% | [11]; at 1.2 µM -17% | [11]; at 3.7 µM -11% | [11]; at 11.0 µM 3% | [11]; at 33.0 µM 12% | [12]; at 1.2 µM 1% | [12]; at 3.7 µM 5% | [12]; at 11.0 µM 24% | [12]; at 33.0 µM 30% | [12]; at 100.0 µM 61% | [13]; at 1.2 µM 0% | [13]; at 3.7 µM 14% | [13]; at 11.0 µM 23% | [13]; at 33.0 µM 32% | [13]; at 100.0 µM 60% | [14]; [16] -1% | [14]; [17] 16% | [14]; at 50.0 µM 62.4% | [15]; at 1.2 µM 5% | [15]; at 3.7 µM 19% | [15]; at 11.0 µM 18% | [15]; at 33.0 µM 20% | [15]; at 100.0 µM 67%
active: [3]; at 100.0 µM 91% | [5]; [17] 70% | [6]; at 100.0 µM 95% | [7]; [17] 98% | [7]; at 50.0 µM 89.7% | [9]; at 50.0 µM 75.2% | [10]; [17] 87% | [10]; at 50.0 µM 88.8% | [11]; at 100.0 µM 99%
